Cycloheximide cs – counter-screen hit for Shiga toxin inhibitors, cycloheximide; cell reporter, cycloheximide protein synthesis inhibition counterscreen; max response, %; 300,000 compounds, 12% hits; AID 2314; in the data active means max response mostly above about 13%, no sharp cut-off; inactive means mostly below about 14%; further: read at 38.3 µM for the half of the compounds with a filed dose
Shiga inhibitor – inhibitors of Shiga toxin in Vero cells. AID 2315. Vero cells, Shiga toxin protein synthesis inhibition reporter. inhibition, % at 38.7 µM. 290,000 compounds, 9.2% hits; in the data active means inhibition mostly above about 28%, no sharp cut-off; inactive means mostly below about 43%
NS1 function inh – inhibitors of influenza NS1 protein function. Potency, µM (top dose mostly 46.1 µM). 270,000 compounds, 0.4% hits; further: actives are rising curves; nearly all actives have a fitted effect of over 50% in size
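OD600 was taken as the measure of yeast growth restored by compound in an NS1-expressing S. cerevisiae strain. Cells had been washed out of glucose medium and diluted 1:100 into galactose -URA medium, pH 6.0.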
SARS PLP yeast – SARS-CoV PLP inhibition in yeast. Potency, µM (series often up to 32.9 µM), hits mostly activators. 330,000 compounds, 0.19% hits. S. cerevisiae expressing SARS-CoV PLpro, growth rescue. AID 485353; further: nearly all actives have a fitted effect of over 55% in size
Large screens that a line does not name were inactive. A selection: hits, their analogues and other compounds. The true share with any hit is near 12%. Unless noted, the call rests on the fitted dose curve.

CC(C)[C@H](NC(=O)c1ccccc1)C(=O)OCC(=O)c1ccccc1F	Cycloheximide cs 16
Cc1csc(Sc2ccc([N+](=O)[O-])cc2C(=O)OCC(=O)NC(=O)NC(C)(C)C)n1	none
COc1ccc(-c2cc3c(=O)n(CC(=O)Nc4ccc(Cl)cc4)ncn3n2)cc1	none
O=C(NCC1(c2ccccc2)CCOCC1)c1cccs1	none
CN(C)CCC1(c2ccc(Cl)cc2)Cc2ccccc2C(=O)O1 (centres undefined)	none (no result: NS1 function inh, SARS PLP yeast)
O=C(c1cc(-c2ccc(F)cc2)on1)N1CCOCC1	Cycloheximide cs 27
N/C(=N\OC(=O)c1ccc(Br)cc1)c1ccncc1	Cycloheximide cs 45, Shiga inhibitor 52 (no result: NS1 function inh)
COc1ccc(N2C(=O)c3ccccc3C2=O)cc1	Cycloheximide cs 19, Shiga inhibitor 55
Cc1nc2ccccc2c2oc(C(=O)N3CCC(C)CC3)cc12	Cycloheximide cs 20.4, Shiga inhibitor 60.3
Cc1nc(C)c(-c2csc(Nc3ccc(O)c(C(=O)O)c3)n2)s1	none
CC(=O)C(/C=N/c1cc(-c2ccc(C)cc2)nn1-c1ccccc1)=C(\C)O	Cycloheximide cs 55.8, Shiga inhibitor 93.2
CCOC(=O)Cn1nc(C(F)F)c(Br)c1C	none (no result: NS1 function inh)
CCCc1nn2c(=O)cc(CSCC(=O)Nc3nnc(C(C)C)s3)nc2s1	none
O=C(N/N=C/c1ccccc1C(F)(F)F)c1ccc(O)cc1	Cycloheximide cs 26, Shiga inhibitor 69 (no result: NS1 function inh)
CC(C)NC(=O)N(C)C[C@H]1Oc2ccc(NS(=O)(=O)c3ccc(F)cc3)cc2C(=O)N([C@H](C)CO)C[C@@H]1C	none (no result: Cycloheximide cs, Shiga inhibitor, NS1 function inh)
CC(=O)n1cc(/C=N/NC(=O)c2cccc(O)c2)c2ccccc21	Cycloheximide cs 36, Shiga inhibitor 59
C/C(=N\N=C(/N)c1nonc1N)c1ccc2c(c1)OCO2	Cycloheximide cs 80.6, Shiga inhibitor 55.2
O=C(OCC(=O)N1CCC(Cc2ccccc2)CC1)c1cncc(Br)c1	none (no result: Cycloheximide cs, Shiga inhibitor, NS1 function inh)
Cc1ccc(NC(=O)C2(c3ccccc3)CC2(Cl)Cl)cc1C (centres undefined)	Cycloheximide cs 66.2, Shiga inhibitor 128.2
Cc1[nH]n(-c2ccccc2)c(=O)c1/C=N/NC(=O)c1ccc(O)cc1O	Cycloheximide cs 29.4, Shiga inhibitor 68.1
O=C(Nc1ccc2[nH]c(=O)[nH]c2c1)c1cc(F)c(F)cc1Cl	none
CC(C)Cc1nnc(NC(=O)c2cc3c(s2)CCC3)s1	Cycloheximide cs 17, Shiga inhibitor 55
Clc1ccc(CSc2snnc2-c2ccccc2)cc1	Cycloheximide cs 23
CCC1CCC2(CC1)NC(=O)N(CC(=O)Nc1ccc(OC)c(Cl)c1)C2=O (centres undefined)	none (no result: Cycloheximide cs, Shiga inhibitor, NS1 function inh)
Cc1nc2ccc(NC(=O)NCc3ccco3)cc2s1	Cycloheximide cs 43, Shiga inhibitor 56
Cc1cc(/C=N/NC(=O)c2cccs2)c(C)n1-c1cnccn1	Cycloheximide cs 48, Shiga inhibitor 59
COc1cc(CN2CCN(c3ccccc3C)CC2)cc([N+](=O)[O-])c1O	none
Cc1cccc(C(=O)N/N=C/c2ccc[nH]2)c1	Cycloheximide cs 23.9, Shiga inhibitor 80.1
O=C(CCCCC(=O)Nc1ccccc1)Nc1ccccc1	none (no result: Shiga inhibitor)
Nn1c(SCc2cn3cc(Cl)ccc3n2)nnc1-c1ccncc1	none
CCOC(=O)N1CCN(C(=O)COc2cc(C)c(Cl)c(C)c2)CC1	none
CCn1cnc2cc(NCc3ccc(Cl)cc3)ccc21	Cycloheximide cs 41, Shiga inhibitor 119
CN(C)c1nc(N)c([N+](=O)[O-])c(NCc2ccccc2)n1	none
Cc1ccnc(NC(=O)CNC(=O)c2ccccc2Br)c1	Cycloheximide cs 52.5, Shiga inhibitor 53.6
CC1=NN(C(N)=S)C(=O)C1N=Nc1ccc(Cl)cc1 (centres undefined)	Cycloheximide cs 33, Shiga inhibitor 77
CN(Cc1cnn(C)c1)S(=O)(=O)c1cccc([N+](=O)[O-])c1	none

High-throughput results: PubChem BioAssay, National Center for Advancing Translational Sciences (NCATS)
